Laboratory results from PubChem BioAssay (Tox21).
Inconclusive results are not listed. Unmarked numbers belong to inactive results. Activity calls are given as the source filed them. The call rests on the fitted dose curve.
On the % scale 0 is the no-effect control and ±100 the full control effect; potency means the concentration at half of the fitted maximal effect.

Experiment: qHTS assay to identify small molecule agonists of H2AX - cell viability counter screen (AID 1224847); further: nearly all actives have a fitted effect of over 30% in size; on activity change, negative = cytotoxicity: top concentration of the series differs between compounds
Conditions: CHO-K1 viability, CellTiter-Glo luminescence, 3 h; series mostly up to 154 µM; activity change, negative = cytotoxicity: at the top concentration
Source text: National Center for Advancing Translational Sciences [NCATS]
NIH Chemical Genomics Center [NCGC]
U.S. Environmental Protection Agency [EPA]
National Institutes of Environmental Health Sciences [NIEHS]
National Toxicology Program [NTP]
U.S. Food and Drug Administration [FDA]
HTRF phospho-H2AX (Ser139) assay (Cisbio Bioassays, US) enables the quantitative detection of the histone variant H2AX when phosphorylated on serine 139. When double-stranded DNA breaks, either by ionizing radiation or endogenous physiological processes, H2AX becomes phosphorylated at Ser139. This phospho-Ser139 serves as a sensitive biomarker for the detection of such breaks, localizing the site of DNA repair. So, HTRF phospho-H2AX Ser139 is a pertinent assay to study genome stability, the cell cycle, DNA repair, and it serves as a biomarker for cancer, and to understand aging. Wild type CHO-K1 cells were used to identify the inducers of Phospho-H2AX Ser 139 from the Tox21 compound collections. Also cytotoxicity of the Tox21 10K compound library against the CHO-K1 cell line was tested by measuring the cell viability using CellTiter-Glo assay (Promega, Madison, WI).
Tox21 Assay Protocol Summary:
The CHO-K1 cells suspended in culture medium containing 10% FBS were dispensed at 1000 cells/ 3 ul/well in 1536-well white wall/solid bottom plates (Greiner Bio-One North America, NC) using a Multidrop Combi (Thermo Fisher Scientific Inc., Waltham, MA). After the assay plates were incubated at 37C overnight, 23 nl of compounds at 15 concentrations (from 5-48 columns) or positive control (from 1 to 4 columns) were transferred to the assay plates using a Pintool station (Wako, San Diego, CA) into each well resulting in a final DMSO concentration of 0.76%. After 3hr incubation at 37C, 3 uL/well CellTiter-Glo luminescent cell viability reagent (Promega Corporation, Madison, WI) was added using a Flying Reagent Dispenser (FRD) (Aurora Discovery, CA). After incubation at room temperature for 30 min, the luminescence intensity was read using a ViewLux plate reader (PerkinElmer, Waltham, MA).
For `CC(=O)OCC(=O)[C@H]1CC[C@H]2[C@@H]3CCC4=CC(=O)CC[C@]4(C)[C@H]3CC[C@]12C`, the “activity change, negative = cytotoxicity” value was -12.5% [at 70.9 µM]. In the case of `CCC(C)(C)C1CCC(O)CC1` (stereo not given), the “activity change, negative = cytotoxicity” value is reported as -5.34%. For `CCOc1cc(N)c(Cl)cc1C(=O)NCC1CN(Cc2ccc(F)cc2)CCO1` (stereo not given), the “activity change, negative = cytotoxicity” value was -0.304% [at 70.9 µM]. In the case of `Cc1cc(O)c(C(C)C)cc1Cl`, the Potency is reported as 89.8 µM (active). In the case of `O=C(C(=O)c1ccccc1)c1ccccc1`, the “activity change, negative = cytotoxicity” value is reported as 0.492%. In the case of `CNC(=O)N(c1ccccc1)c1ccccc1`, the “activity change, negative = cytotoxicity” value is reported as 4.59%. For `Cc1nc2ccccn2c(=O)c1CCN1CCC(C(=O)c2ccc(F)cc2)CC1`, the “activity change, negative = cytotoxicity” value was -4.82% [at 70.9 µM]. With `CO[C@H]1O[C@H](CO)[C@@H](O)[C@H](O)[C@H]1O` the “activity change, negative = cytotoxicity” value was 1.36%. In the case of `CCC(=O)Oc1ccc(/C(CC)=C(\CC)c2ccc(OC(=O)CC)cc2)cc1`, the “activity change, negative = cytotoxicity” value is reported as -0.159%. For `CCCCCCCCCCCC[N+](C)(C)CCCS(=O)(=O)[O-]`, the “activity change, negative = cytotoxicity” value was -4.53%. In the case of `CC(C)(CCl)c1ccccc1`, the “activity change, negative = cytotoxicity” value is reported as 0.388%. For `CCOC(=O)c1ccccc1OC`, the “activity change, negative = cytotoxicity” value was 0.802%. With `C=CC(C)(O)CCCC(C)CCCC(C)CCCC(C)C` (stereo not given) the “activity change, negative = cytotoxicity” value was 0.794%. With `CCCCCCCCSCCO` the “activity change, negative = cytotoxicity” value was -0.492%. In the case of `CCCCCCOC(=O)C(C)C`, the “activity change, negative = cytotoxicity” value is reported as -2.98%. For `CC1=CC(O)CC(C)(C)C1` (stereo not given), the “activity change, negative = cytotoxicity” value was -1.03%. With `COCCOC` the “activity change, negative = cytotoxicity” value was -0.105%. In the case of `CCCCCC=CCC=CCCCCCCCC(=O)OCC`, the “activity change, negative = cytotoxicity” value is reported as -0.839% [at 70.9 µM]. In the case of `NC(=O)N(O)[C@@H]1COc2cc(OCc3ccccc3)ccc21`, the “activity change, negative = cytotoxicity” value is reported as -4.63%. `CCCC(=O)O[C@]1(C(=O)COC(=O)CC)CC[C@H]2[C@@H]3CCC4=CC(=O)CC[C@]4(C)[C@H]3[C@@H](O)C[C@@]21C` showed an activity change, negative = cytotoxicity of 1.02% [at 31.6 µM]. For `C[Si]1(C)O[Si](C)(C)O[Si](C)(C)O1`, the “activity change, negative = cytotoxicity” value was -2.27%. With `COc1ccccc1N=Nc1c(S(=O)(=O)O)cc2cc(S(=O)(=O)O)cc(NC(C)=O)c2c1O` the Potency was 42.3 µM (active). With `Nc1c(I)cc(I)c(C(=O)N(CCC(=O)O)c2ccccc2)c1I` the “activity change, negative = cytotoxicity” value was 4.97% [at 70.9 µM]. With `CO[C@H]1C=CO[C@@]2(C)Oc3c(C)c(O)c4c(O)c(c5c(c4c3C2=O)=NC2(CCN(CC(C)C)CC2)N=5)NC(=O)/C(C)=C\C=C/[C@H](C)[C@H](O)[C@@H](C)[C@@H](O)[C@@H](C)[C@H](OC(C)=O)[C@@H]1C` the Potency was 98.6 µM (active). In the case of `O=C1NCCN1`, the “activity change, negative = cytotoxicity” value is reported as -0.203%. For `CC1=NN(c2ccc(C(=O)O)cc2)C(=O)C1`, the “activity change, negative = cytotoxicity” value was 7.36%. In the case of `CCn1cc(C(=O)O)c(=O)c2cc(F)c(N3CCNCC3)nc21`, the “activity change, negative = cytotoxicity” value is reported as -1.07% [at 70.9 µM]. With `Nc1ccc(S(=O)(=O)O)cc1` the “activity change, negative = cytotoxicity” value was -1.17%. For `C=CC(=C)CCCC(C)(C)OC(C)=O`, the “activity change, negative = cytotoxicity” value was 0.698%. In the case of `Cc1cc(OI)c(C(C)C)cc1-c1cc(C(C)C)c(OI)cc1C`, the “activity change, negative = cytotoxicity” value is reported as -1.12% [at 70.9 µM]. In the case of `CC(C)(C)C(=O)O`, the “activity change, negative = cytotoxicity” value is reported as 1.91%. For `Cc1cnc(C)c(C)n1`, the “activity change, negative = cytotoxicity” value was -5.02%. For `Cn1c(=O)c2c(ncn2CC(=O)O)n(C)c1=O`, the “activity change, negative = cytotoxicity” value was 1.15% [at 70.9 µM]. For `CC1CC(=O)NN=C1c1ccc(NCC(C)(C)NCC(O)COc2cc(Cl)ccc2C#N)cc1` (stereo not given), the “activity change, negative = cytotoxicity” value was 1.27% [at 70.9 µM]. With `NC(=O)N(O)[C@@H]1C=C[C@H](Oc2cccc(Oc3ccc(F)cc3)c2)C1` the “activity change, negative = cytotoxicity” value was -15%. In the case of `CC(C)CCCCCOC(=O)CCCCC(=O)OCCCCCC(C)C`, the “activity change, negative = cytotoxicity” value is reported as -2.62%. In the case of `Nc1nc(Cl)nc2c1ncn2[C@@H]1O[C@H](CO)[C@@H](O)[C@@H]1F`, the “activity change, negative = cytotoxicity” value is reported as 2.53% [at 70.9 µM]. For `CC[C@@H]([C@H](C)O)n1ncn(-c2ccc(N3CCN(c4ccc(OC[C@@H]5CO[C@@](Cn6cncn6)(c6ccc(F)cc6F)C5)cc4)CC3)cc2)c1=O`, the Potency was 19.6 µM (active). In the case of `Cc1ccc(Nc2nccc(N(C)c3ccc4c(C)n(C)nc4c3)n2)cc1S(N)(=O)=O`, the “activity change, negative = cytotoxicity” value is reported as -11.9% [at 70.9 µM]. In the case of `CC#N`, the “activity change, negative = cytotoxicity” value is reported as 2.82%.
